# Data: PubChem BioAssay AID1508601 (ICCB-Longwood Screening Facility, Harvard Medical School, 2020)
# The campaign covered roughly 5,700 compounds. About 85 (1%) were called active. No stated cut-off is given here; in the data, active means p53-positive nuclei above about 36% (passing the limit was not always enough); inactive means the rest. Shown is part of a subset that was picked to be rich in actives.
# Tests used:
# [1] = p53 stabilisation in HPV-positive human cells, imaging, p53-positive nuclei imaging, 24 h, 48 h (AID 1508601); settings: 24/48 h
# [2] = target: Cellular tumor antigen p53 (Homo sapiens) (UniProt P04637); test: as above; settings: 24/48 h, stronger effect = higher value
# [3] = measured here: cell number at 24 h, Library stock concentration: 80 uM
# [4] = measured here: cell number at 24 h, Library stock concentration: 400 uM
# [5] = measured here: cell number at 24 h, Library stock concentration: 2 mM
# [6] = measured here: cell number at 24 h, Library stock concentration: 10 mM
# [7] = measured here: cell number at 48 h, Library stock concentration: 80 uM
# [8] = measured here: cell number at 48 h, Library stock concentration: 400 uM
# [9] = measured here: cell number at 48 h, Library stock concentration: 2 mM
# [10] = measured here: cell number at 48 h, Library stock concentration: 10 mM
# [11] = Library stock concentration: 80 uM
# [12] = Library stock concentration: 400 uM
# [13] = Library stock concentration: 2 mM
# [14] = Library stock concentration: 10 mM
# [15] = measured here: p53 positive nuclei at 24 h, Library stock concentration: 80 uM
# [16] = measured here: p53 positive nuclei at 24 h, Library stock concentration: 400 uM
# [17] = measured here: p53 positive nuclei at 24 h, Library stock concentration: 2 mM
# [18] = measured here: p53 positive nuclei at 24 h, Library stock concentration: 10 mM
# Chain of Cellular tumor antigen p53 (Homo sapiens) (P04637 whole entry, looked up): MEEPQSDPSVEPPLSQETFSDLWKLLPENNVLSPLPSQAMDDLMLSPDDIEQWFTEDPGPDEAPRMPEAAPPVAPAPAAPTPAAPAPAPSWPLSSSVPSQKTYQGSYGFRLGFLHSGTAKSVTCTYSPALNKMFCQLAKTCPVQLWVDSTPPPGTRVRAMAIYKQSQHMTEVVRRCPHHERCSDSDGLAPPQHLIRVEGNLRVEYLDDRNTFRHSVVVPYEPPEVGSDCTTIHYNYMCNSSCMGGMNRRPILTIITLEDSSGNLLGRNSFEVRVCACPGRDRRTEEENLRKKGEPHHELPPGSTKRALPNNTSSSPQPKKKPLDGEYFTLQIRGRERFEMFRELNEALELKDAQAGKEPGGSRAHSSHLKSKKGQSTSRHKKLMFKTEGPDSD
Structure (SMILES),"nuclei count, normalised ([1]; measured here: cell number at 24 h, Library stock concentration: 3.33 mM) [%]","nuclei count, normalised ([1]; measured here: cell number at 48 h, Library stock concentration: 3.33 mM) [%]","p53-positive nuclei, normalised ([2]; Library stock concentration: 3.33 mM)","p53-positive nuclei, normalised ([2]; measured here: p53 positive nuclei at 24 h, Library stock concentration: 3.33 mM) [%]","nuclei count, normalised [1, 3] [%]","nuclei count, normalised [1, 4] [%]","nuclei count, normalised [1, 5] [%]","nuclei count, normalised [1, 6] [%]","nuclei count, normalised [1, 7] [%]","nuclei count, normalised [1, 8] [%]","nuclei count, normalised [1, 9] [%]","nuclei count, normalised [1, 10] [%]","p53-positive nuclei, normalised [2, 11]","p53-positive nuclei, normalised [2, 12]","p53-positive nuclei, normalised [2, 13]","p53-positive nuclei, normalised [2, 14]","p53-positive nuclei, normalised [2, 15] [%]","p53-positive nuclei, normalised [2, 16] [%]","p53-positive nuclei, normalised [2, 17] [%]","p53-positive nuclei, normalised [2, 18] [%]"
CC(C)C(N)C(=O)NC(Cc1ccccc1)C(=O)O (stereo unspecified),,,,,118,113,112,113,107,100,103,102,-0.188% (inactive),0.0868% (inactive),-0.0686% (inactive),-0.0304% (inactive),-0.0726,-0.0759,0.0367,-0.118
CC(C)CC(C(=O)NC(Cc1ccc(OCc2ccccc2)cc1)C(=O)NC(C)(C)C)N(C)Cc1ccc(C(C)(C)C)cc1 (stereo unspecified),,,,,108,108,110,113,103,105,103,109,0.116% (inactive),-0.221% (inactive),0.074% (inactive),-0.262% (inactive),-0.0604,-0.22,-0.108,-0.169
CC(C)CC(NC(=O)C(CCc1ccccc1)NC(=O)CN1CCOCC1)C(=O)NC(Cc1ccccc1)C(=O)NC(CC(C)C)C(=O)[C@@]1(C)CO1 (stereo partly specified),36.4,30.5,104% (active),117,,,,,,,,,,,,,,,,
